ALDH1A1 inh – ALDH1A1 (human) enzyme inhibition | P00352 | Purified ALDH1A1, NADH fluorescence, propionaldehyde substrate | Potency, µM (top dose mostly 75.3 µM), most hits filed as inhibitors | 220,000 compounds, 7.3% hits | AID 1030
JMJD2E inh – JMJD2E (human) inhibition; JMJD2E catalytic domain, FDH-coupled NADH fluorescence (FDH is formaldehyde dehydrogenase); 230,000 compounds, 1.6% hits; AID 2147; Potency, µM (titrated, usually from 57.1 µM), hits mostly inhibitors; note: nearly all actives have a fitted effect of over 50% in size
Target sequence (B2RXH2 1-337 limits assumed): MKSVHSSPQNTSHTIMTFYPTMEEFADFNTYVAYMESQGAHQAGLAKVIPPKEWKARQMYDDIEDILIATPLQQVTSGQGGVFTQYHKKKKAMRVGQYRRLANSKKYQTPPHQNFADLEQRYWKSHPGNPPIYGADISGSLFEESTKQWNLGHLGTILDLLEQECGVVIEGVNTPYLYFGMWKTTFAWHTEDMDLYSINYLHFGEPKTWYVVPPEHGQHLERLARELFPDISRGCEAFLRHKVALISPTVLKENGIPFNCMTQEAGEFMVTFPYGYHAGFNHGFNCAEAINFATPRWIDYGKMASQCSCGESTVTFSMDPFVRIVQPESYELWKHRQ
PNC inhibitor – blocks assembly of the perinucleolar compartment. PC3M PTB-GFP, PNC prevalence imaging, 16 h; active compounds read low. activity change (PNC), negative = inhibition, % at 10 µM. 140,000 compounds, 3.1% hits;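 active = readout at or below -70, meaning at least 70% loss of cells showing the perinucleolar compartment, a nuclear body marking cancer cells; inconclusive = readout between -30 and a set limit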
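Read-out is percentage of cells bearing a perinucleolar compartment, from automated 20x imaging of fixed, Hoechst-stained PC3M PTB-GFP cells. Cells were seeded 4 h, then exposed 16 h to compound (23 nl of library stock) in duplicate plates.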
HPGD inh – blocks human HPGD enzyme activity; P15428; purified HPGD, NADH fluorescence kinetic, PGE2 substrate; Potency, µM, usual class: inhibitors; 150,000 compounds, 4.3% hits
Target sequence (P15428 whole entry, looked up): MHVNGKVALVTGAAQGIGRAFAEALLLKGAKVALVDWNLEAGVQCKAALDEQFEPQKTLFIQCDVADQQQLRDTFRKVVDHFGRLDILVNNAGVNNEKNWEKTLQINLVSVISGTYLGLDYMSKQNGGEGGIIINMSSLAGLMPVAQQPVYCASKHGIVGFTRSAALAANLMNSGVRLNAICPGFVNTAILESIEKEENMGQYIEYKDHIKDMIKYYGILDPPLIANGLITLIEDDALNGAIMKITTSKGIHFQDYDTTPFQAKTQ
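20 nM HPGD preincubated 15 min at room temperature with compound in 50 mM Tris-HCl pH 8, 0.01% Tween 20. Started with 1 mM NAD+ and 30 uM prostaglandin E2; NADH fluorescence (360/450 nm) read 5 times over 30-s intervals, last minus first.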
A number is an active result; n = inactive; u = inconclusive; x = not tested or not shown; [ ] = remark or other dose. The list is not random: actives were taken first. Their share in the collection is about 11%. Unless noted, calls come from the whole dose curve; as a rule, active = well fitted inhibition curve with a large enough effect (not every such curve was filed as active); inconclusive = small, poorly fitted or top-dose-only effect, or another doubt; inactive = no such curve, though single readings can be large or run the other way.

SMILES | ALDH1A1 inh | JMJD2E inh | PNC inhibitor | HPGD inh
COc1ccc(C(=O)OCC(=O)NCc2ccc3c(c2)OCO3)cc1[N+](=O)[O-] | 5µM | n | -107 | n
Clc1ccc2ncc(-c3nnnn3-c3ccccc3)c(-c3ccccc3)c2c1 | 11µM | n | u | n
N=C(c1ccc2ccccc2c1)c1ccccc1Cc1ccccc1 | n[13.5 µM] | x | x | n
O=C1C2C3C=CC([C@@H]2C(=O)N1C1CCCCC1)[C@H]1C(=O)N(C2CCCCC2)C(=O)C31 (stereo not given in full) | 1.4µM | n | n | n
Cc1ccc(CNC(=O)c2cc(-c3cc(C)cc(C)c3O)n[nH]2)cc1 | x | n | x | x
CN(C(=O)COc1cc(=O)n(C)c2ccccc12)c1ccc(Br)cc1 | 22µM | n | n | n
O=C(N/N=C/c1ccccc1O)c1cccc(C(F)(F)F)c1 | n | u | -94 | n
O=C(O)c1ccc(NS(=O)(=O)c2ccsc2C(=O)O)c(O)c1 | n | u | x | n
C=CCOc1ccc(Br)cc1CNCCCN1CCOCC1 | n | n | n | n
FC(F)(F)c1ccnc(Sc2n[nH]c(C(F)(F)F)n2)c1 | n | n | x | x
O=C1CC(N2CCCCCC2)C(=O)N1c1ccc2c(c1)OCO2 (stereo not given) | 5µM | n | n | n
COc1ccc([N+](=O)[O-])cc1NS(=O)(=O)c1cccc(C(=O)O)c1 | x | n | x | x
C=CCNC(=S)NNC(=O)CCC(O)CCCCC (stereo not given) | n | n | n | n
O=C(c1ccc(Cl)cc1)c1ccc(OCC(=O)N2CCOCC2)cc1 | u | u | n | 28µM
Cc1cc(NS(=O)(=O)c2ccc(NC(=O)CSc3nc4ncccc4[nH]3)cc2)nc(C)n1 | x | n | x | x
N#Cc1c(-c2ccncc2)c2c([nH]c1=S)CCCC2 | u | n | n | 22.4µM
Cc1nc(CSc2nsc(C)c2C#N)cs1 | n | n | x | x
CCn1c(C)c(C(C)=O)c(N2CCN(c3cccc(Cl)c3)CC2)nc1=S | 14µM | u | n | u
O=C(CCn1nnc2ccccc21)Nc1nnc(Cc2ccccc2)s1 | u | n | n | 32µM
CN[C@@H]1NC(=O)c2ccccc2N1Cc1ccc(F)cc1 | n[13.5 µM] | x | x | n
CSc1nc(=NC(C)=O)ss1 | 1.78µM | n | n | u
CCOC(=O)OCC1OC(C#Cc2ccc(C(C)(C)C)cc2)C=CC1OC(=O)OCC (stereo not given) | n[13.5 µM] | x | x | x
Cc1ccc(C(=O)N/N=C\c2ccccn2)cn1 | n | u | x | x
CC(=O)c1cccc(NC(=O)CN2C(=S)NC(C)(C)CC2C)c1 (stereo not given) | u | n | x | x
Nc1sc2c(c1C(=O)c1ccccc1)CCCC2 | 14µM | n | n | u
SMILES | ALDH1A1 inh | JMJD2E inh | PNC inhibitor | HPGD inh
CCOC(=O)c1oc2ccccc2c1CN1CCCCC1 | n | u | x | x
c1ccc(-c2nnc(SCC3CCCO3)nc2-c2ccccc2)cc1 (stereo not given) | 13µM | n | x | x
Cc1cc(S(=O)(=O)N(Cc2ccccc2Cl)c2ccc3c(c2)CCC3)ccc1-n1cnnn1 | 5µM | n | u | n
O=C(NNC(=S)Nc1ccccc1)NNC(=S)Nc1ccccc1 | u | n | x | x
Cc1cc(C)nc(N(C#N)CN2C(=O)c3ccccc3C2=O)n1 | 25µM | n | n | u
CCCC(c1nnnn1CC(=O)OCC)N(Cc1cc2ccc(C)cc2[nH]c1=O)C1CCCC1 (stereo not given) | u | u | n | n
Cc1ccc(-c2ccc(SCC(=O)N3CCc4ccccc43)nn2)cc1 | n | n | -83 | n
CN1CCN(S(=O)(=O)c2ccc(NC(=O)COc3ccccc3Cl)cc2)CC1 | 3.2µM | n | x | x
CCOC(=O)/C=C/C(=O)OCC(=O)Nc1c(Cl)cccc1Cl | n | n | x | x
O=C(CSc1nnnn1-c1ccccc1)CSc1nnnn1-c1ccccc1 | 3.2µM | n | n | n
Nc1cc2c(cc1C(=O)c1ccc(Cl)cc1)OCCO2 | n | n | n | n
COc1ccc(C2CC(c3c(O)cc(C)oc3=O)=NCCS2)c(OC)c1 (stereo not given) | u | n | -113.7 | 15.8µM
Cc1cccc(C(=O)NC(=S)NNC(=O)Cc2ccccc2)c1 | u | n | u | n
CC1(c2cnc(Nc3ccccc3)s2)CCC(=O)O1 (stereo not given) | 18µM | n | n | n
Cc1ccc(O)c(C(=O)c2cnn(C(=O)Cc3csc(C)n3)c2)c1 | 1.1µM | n | n | n
CCCCC(=O)N(Cc1ccc(F)cc1)C1CCS(=O)(=O)C1 (stereo not given) | x | n | x | x
CCc1cc(/C(Cc2ccccn2)=N\Nc2ccccc2)c(O)cc1O | 7.9µM | u | x | x
Cc1cc2c(ncn2Cc2ccccc2)c(N)c1C | n | n | x | x
CC(C)CC(=O)/C(=C\c1ccc(Cl)cc1Cl)n1cncn1 | 22µM | n | n | u
COc1ccccc1NC(=O)CN1CCN(CC(=O)Nc2cc(NC(C)=O)ccc2OC)CC1 | u | n | u | n
O=C1c2ccccc2C(=O)N1CCCCSc1nc2ccccc2o1 | u | n | n | 25µM
CC12CCC(C(=O)N(NC(=O)c3ccccc3Cl)C1=O)C2(C)C (stereo not given) | n | n | n | n
CC(C)CO/N=C1/[C@H]2O[C@@H]2[C@@H](O)[C@H]2[C@H]1CCn1c(=O)n(C)c(=O)n12 | n[13.5 µM] | x | x | x
O=C(c1cn(-c2ccccc2)nc1-c1cccc(Br)c1)N1CCOCC1 | 25µM | n | x | x
CCOC(=O)C(N)CSC1CC(=O)N(c2ccc(C(=O)OC)cc2)C1=O (stereo not given) | 7.1µM | n | n | n
SMILES | ALDH1A1 inh | JMJD2E inh | PNC inhibitor | HPGD inh
O=C(Cn1cc(C(F)(F)F)ccc1=O)Nc1ccccc1 | x | n | x | x
O=C(CSc1nc(-c2ccco2)cc(C(F)(F)F)n1)Nc1ccc(C(=O)N2CCCCC2)cc1 | 14.1µM | u | n | 0.562µM
Cc1ccc(/C=C/C(=O)NC2CCCCCCC2)o1 | 3.5µM | n | n | 3.5µM
COc1cc2c(=O)n(CCCC(=O)NCC3CCCO3)c(=O)n(CC(=O)c3ccc(F)cc3)c2cc1OC (stereo not given) | u | n | x | x
CC1CC(C)CN(CCOc2cccc(Cl)c2Cl)C1 (stereo not given) | n | u | u | n
Cc1nc(-c2ccc(C(=O)Nc3ccc(F)cc3)cc2)cs1 | n | n | x | x
CCN1CCN(CCCOc2ccc(Cl)cc2Br)CC1 | 13µM | n | x | x
CCC(=O)Nc1ccc(NC(=O)CSc2nc3cc4c(cc3cc2C)CCC4)cc1 | 11µM | n | n | n
CCN1C=C(C(=O)OC)C(c2cccc(C)c2)C(C(=O)OC)=C1 | u | u | -80 | u
OCCOCCn1c2ccccc2c2ccccc21 | n | n | -139 | n
COC(=O)N/N=C/c1c(C)nn(-c2cccc(Cl)c2)c1Cl | n | n | -94 | n
Cn1c(=O)n(C)c2cc(/C=C3/NC(=O)N(Cc4ccccc4)C3=O)ccc21 | u | n | n | n
COc1ccc(S(=O)(=O)N2CCc3ccccc32)cc1C(=O)OCc1c(C)noc1C | 3.2µM | n | u | n
O=[N+]([O-])c1ccc(C(=S)N2CCN(Cc3ccccc3)CC2)cc1 | 14.1µM | n | n | n
O=C(O)CC(C(=O)O)N1C(=O)/C(=C/C=C/c2ccco2)SC1=S (stereo not given) | x | 11µM | x | x
CCC(c1nnnn1CCOC)N(Cc1cc2cc(C)c(C)cc2[nH]c1=O)CC1CCCO1 (stereo not given) | n | u | n | n
CC(=O)OCCn1c2nc(=O)[nH]c(=O)c-2nc2cc(C)c(C)cc21 | n | 2.8µM | x | x
